This is a sample that favours compounds with a hit; in the whole collection about 2.2% have one here.
TDP43 rescue = inhibitors of TDP-43 toxicity in yeast | 1.8% of 410,000 active | AID 652104 | TDP-43 expressing yeast growth rescue, BacTiter-Glo, 24 h | Potency, µM (titrated, usually from 46.1 µM), most hits filed as activators; note: nearly all actives have a fitted effect of over 50% in size
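Yeast expressing TDP-43 (pregrown in raffinose, seeded at OD600=0.02 in galactose medium) exposed to compounds 24 hr at 30 deg C. Growth read by BacTiter-Glo luminescence; rescue of toxicity appears as increased signal.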
Mito fusion act = inhibitors of mitochondrial division or activators of mitochondrial fusion; 0.23% of 320,000 active; S. cerevisiae fusion-defective mutant growth rescue, CellTiterGlo 48 h; Potency, µM (doses to about 46.1 µM), hits mostly activators; note: nearly all actives have a fitted effect of over 45% in size
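Yeast fusion mutant, YPEG (non-fermentable carbon), compound, 48 h at 37C non-permissive; CellTiterGlo added, 10 min RT, luminescence read. Rescued growth = division inhibition.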
FUS yeast rescue = suppressors of FUS proteinopathy in yeast; S. cerevisiae FUS-expressing, growth rescue, OD600, 24 h; Potency, µM (top dose mostly 76.6 µM), actives largely listed as activators; 0.24% of 390,000 active; AID 1347120; note: nearly all actives have a fitted effect of over 55% in size
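Compound concentration series was pinned onto galactose-induced FUS-expressing yeast seeded at OD 0.005. Plates sat 24hr at 30C; absorbance at 600 nm gave growth. DMSO served as background control.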
aSyn yeast inh = alpha-synuclein toxicity inhibition in yeast; Yeast expressing alpha-synuclein, growth rescue, BacTiter-Glo, 24 h; 0.14% of 370,000 active; Potency, µM (doses to about 46.1 µM), most hits filed as activators; note: nearly all actives have a fitted effect of over 65% in size
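Rescue of yeast growth: cells expressing toxic alpha-synuclein, induced in galactose at OD600 0.02, incubated with compound 24 h at 30 C. ATP luminescence quantified growth; inhibitors of toxicity appear as activators.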
Abeta rescue = restores growth of yeast expressing A-beta42 peptide; yeast expressing A-beta42, growth rescue, OD600, 48 h; response scale: 0% DMSO, 100% iron-clioquinol control; Potency, µM (series often up to 46.1 µM), most hits filed as activators; 0.063% of 410,000 active; note: nearly all actives have a fitted effect of over 55% in size
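Yeast A-beta toxicity model in growth medium with pinned compounds, 48 h at 30 C; growth read as absorbance at 600 nm. Normalized to FeCl3/clioquinol equimolar mix (positive) and DMSO (negative).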
ERG-DNA inh = blocks human ERG Ets domain binding to DNA; P11308; fluorescence polarization, His-ERG Ets domain / labelled DNA; Potency, µM (series often up to 76.9 µM), most hits filed as inhibitors; 0.028% of 370,000 active; AID 624246; active = well fitted inhibition curve with a large enough effect in the polarisation, with a control signal flat; inconclusive = small, poorly fitted or top-dose-only effect, or effect the other way, or a change in a side signal; inactive = no such curve, though single readings can be large or run the other way; the % refers to the polarisation;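 note: polarization taken with two DNA probes labelled with fluorescein and Texas red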
Target sequence (P11308 whole entry, looked up, the tested form may be a part): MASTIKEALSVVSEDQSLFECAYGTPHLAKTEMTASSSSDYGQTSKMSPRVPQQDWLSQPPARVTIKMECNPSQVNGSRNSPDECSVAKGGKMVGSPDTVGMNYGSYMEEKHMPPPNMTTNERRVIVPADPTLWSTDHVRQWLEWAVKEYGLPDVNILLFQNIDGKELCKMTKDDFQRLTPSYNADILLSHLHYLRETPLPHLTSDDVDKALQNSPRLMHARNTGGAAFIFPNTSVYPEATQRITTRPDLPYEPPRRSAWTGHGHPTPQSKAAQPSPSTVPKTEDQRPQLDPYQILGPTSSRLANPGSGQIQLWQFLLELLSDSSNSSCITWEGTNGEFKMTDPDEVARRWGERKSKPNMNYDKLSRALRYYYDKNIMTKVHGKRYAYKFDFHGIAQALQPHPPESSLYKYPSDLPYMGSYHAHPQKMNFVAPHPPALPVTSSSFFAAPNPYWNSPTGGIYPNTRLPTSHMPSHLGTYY
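His-tagged ERG Ets domain (1 uM in the protein solution; 300mM KCl, 50mM Tris-HCl, 1mM EDTA, 1mM DTT, pH 7.5) received compound, then a probe mix of 5 nM fluorescein-DNA and 100nM Texas-615-DNA. Fluorescence polarization was read for both dyes.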
Numbers stand for hits; . = inactive; ? = inconclusive; / = no result shown; [ ] = remark or other dose. Unless noted, calls come from the whole dose curve; as a rule, active = well fitted curve in the direction sought with a large enough effect; inconclusive = small, poorly fitted or top-dose-only effect, or another doubt; inactive = no such curve, though single readings can be large; an effect the other way counts as inactive or inconclusive.

SMILES	TDP43 rescue	Mito fusion act	FUS yeast rescue	aSyn yeast inh	Abeta rescue	ERG-DNA inh
O=C(CN1CC[n+]2c(-c3cccs3)csc21)c1ccc(-c2ccccc2)cc1	3.5µM	.	.	.	.	.
CN1CCSc2ccc(C(=O)NCc3cccc(Br)c3)cc21	15.8µM	.	.	.	.	.
COc1cc(C=CC(=O)c2ccccc2)cc(OC)c1OC	14.1µM	/	.	?	.	/
CC(C)C(NC(=O)c1ccccc1)C(=O)NC1CCCc2ccccc21 (configuration not stated)	.	.	.	.[1.84 µM]	.	.
O=C1C=C(c2ccccc2)OC2(CCCC2)O1	?	.	.	/	.	.
CC1=C(C(=O)Nc2ccc(C)cc2Cl)C2(CCCCC2)OC1=O	11.2µM	/	.	/	.	.
O=[N+]([O-])c1ccc(Oc2cccc(Br)c2)c2ccncc12	15.8µM	.	.	.	.	.
CCCS(=O)(=O)c1nnnn1-c1cccc(OC)c1	11µM	.	.	.	.	.
Cc1ccc2nc(NC(=O)C3=NN(c4ccccc4)C(=O)CC3)sc2c1	16µM	.	?	.	.	.
CC[n+]1ccnc2ccccc21	/	/	/	.	/	/
O=C(CCCCCn1c(=O)c2sccc2n(Cc2ccc(Cl)cc2)c1=O)NCc1ccc2c(c1)OCO2	.	/	.	/	.	.
Nc1ccc2c(c1)Cc1cc(N)c(Br)cc1-2	.	/	/	.	.	.
O=C(Nc1cccc(NC(=O)c2cccnc2)c1)c1cccnc1	.	.	.	.	.	/
CC(Oc1ccccc1Cl)C(=O)N1CCCN(C)CC1 (configuration not stated)	.	.	.	.	.	.
O=C(Nc1ccccc1)c1ccccc1Oc1ccc(C(F)(F)F)cc1[N+](=O)[O-]	20µM	?	.	.	.	.
Cc1ccc2ccc(C(Nc3ccccc3)c3ccc(C(C)C)cc3)c(O)c2n1 (configuration not stated)	?	/	.	11µM	?	/
O=C(Nc1ccccc1)C1Cc2c(-c3ccc(Cl)cc3)ccnc2O1 (configuration not stated)	.	/	.	.	.	/
CSc1ccc(CC2C(=O)Nc3ccccc32)cc1 (configuration not stated)	12.6µM	/	.	/	.	.
O=C1/C(=C\c2ccco2)SC(=S)N1c1ccc(O)cc1	.	/	.	.	.	.
Cc1ccc(Cl)cc1N1CCN(C(=O)Cn2ncc3c([nH]c4ccccc43)c2=O)CC1	.	/	.	/	.	.
O=C(O)c1cccc(-c2ccc(/C=c3/sc4nc5ccccc5n4c3=O)o2)c1	.	31.6µM	.	.	.	.
Cc1cccc(CNC(=O)NC2CCCCN(Cc3cccc(Cl)c3)C2=O)c1 (configuration not stated)	/	/	.	/	/	/
Cc1ccc([C@@H]2CC=C(C(=O)O)[C@H](c3ccc(F)cc3)N2S(=O)(=O)c2ccccc2C)cc1	28µM	/	.	.	.	.
O=S(=O)(/C(=C/c1ccc(C(F)(F)F)cc1)c1nc2ccccc2[nH]1)c1ccccc1	10µM	.	.	.	.	.
O=C1CCCC[C@@H](O)[C@H](O)C[C@H](c2ccccc2)O1	.	/	.	.	.	/
SMILES	TDP43 rescue	Mito fusion act	FUS yeast rescue	aSyn yeast inh	Abeta rescue	ERG-DNA inh
COc1ccc(/C=N/NC(=O)c2cc(C)oc2C)cc1OCc1ccccc1	.	.	.	.	.	.
COc1cccc(C(O)c2nc(/C=C/c3ccccc3)cs2)c1 (configuration not stated)	22.4µM	/	.	?	.	/
CC(=O)N1N=C(c2cccs2)CC1c1ccc(Br)cc1 (configuration not stated)	25µM	.	.	.	.	.
Cc1[nH]c2ccccc2c1C(=O)CN(C)c1ccccc1	/	/	/	.	/	/
CCN(CC)c1ccc(/C=C(\C#N)c2ccccn2)cc1	16µM	.	.	.	.	.
CCn1c(-c2csc3c2CCC(C)C3)n[nH]c1=S (configuration not stated)	11µM	.	/	.	.	.
Cc1c(Cl)ccc2sc(N3CCN(C(=O)C(C)C)CC3)nc12	22µM	/	.	/	.	.
Clc1ccccc1-c1cnc2sc(NCc3ccc4c(c3)OCO4)nn12	4µM	/	.	.	.	/
COCCNC(=O)c1ccccc1NS(=O)(=O)c1ccc(Br)s1	.	.	.	.	.	.
COc1cc(C(O)c2nc(-c3cccc(C(F)(F)F)c3)cs2)ccc1F (configuration not stated)	.	/	.	.	.	/
COC(=O)c1ccc(-n2c(CCC(=O)O)ccc2-c2ccc(C)cc2)cc1	.	.	.	.	.	.
C/C=C/C1=CC(=O)C[C@H](c2ccc(OC)c(OC)c2)C1	.	.	.	.	.	.
COc1cccc(OCc2nc3ccccc3n2C)c1	?	/	.	/	.	.
CC1(C)N=C(SCC(=O)Nc2ccc(Cl)cc2)C(c2ccccc2)=N1	32µM	.	.	.	.	.
Cc1ccc(CN2CCCn3nc(C(=O)NC(C)C)cc3C2=O)cc1	.	/	.	/	.	.
O=C(COC(=O)c1cc(-c2ccc(F)cc2)nc2ccccc12)NCC1CCCO1 (configuration not stated)	14µM	.	.	.	.	.
Cc1nnc2sc(-c3ccncc3)nn12	.	.	.	.	.	.
CCOC(=O)CCS(=O)(=O)c1nc(-c2ccccc2)cc(C(F)(F)F)n1	15.8µM	.	/	.	.	.
CCCOc1ccccc1N/C(N)=N/c1nc(C)cc(C)n1	.	.	.	.	.	.
O=C(c1cnccn1)N1CCc2c([nH]c3ccccc23)C1c1cccc(Cl)c1 (configuration not stated)	17.8µM	?	?	?	.	.
O=C(/C=C/c1ccc([N+](=O)[O-])cc1)NCCSc1ccccc1	.	.	.	.	.	.
CCc1nc2c(OC)cccn2c1N(C)C(=O)c1ccccc1F	.	/	.	.	.	/
CC(C)c1nc2ccc(C(=O)Nc3ccccc3F)cc2o1	.	/	.	/	.	.
Cc1nc(Nc2ccccc2O)c2oc3ccccc3c2n1	.	.	.	.	.	.
COc1ccc(-n2c(/C=C(\C)O)nc(=O)c3c(C)cc(C)nc32)cc1	.	20µM	.	.	.	.
COC(=O)c1sccc1NC(=O)Nc1ccc(C)c(C)c1	13µM	.	.	.	.	.
C=Cc1ccc(CC2(C)C(=O)Nc3ccc(Cl)cc32)cc1 (configuration not stated)	.	/	.	?	?	/
COc1ccccc1C(=O)C1CCCN(C(=O)c2ccc(Cl)cc2)C1 (configuration not stated)	.	/	.	.	.	/

Assay outcomes from PubChem BioAssay.
